PubChem BioAssay (Tox21)
Inconclusive results are not listed. Calls of active or inactive are those of the source. Calls come from the whole dose curve; as a rule, active = well fitted activation curve with a large enough effect in the signal ratio in the repeat runs (not every such curve was filed as active); inconclusive = weak or mixed curves; inactive = flat fitted curve, though single readings scatter; the % refers to the signal ratio.

Assay: qHTS assay to identify small molecule agonists of the hypoxia (HIF-1) signaling pathway (AID 1224846)
Details: HRE-bla ME-180 cells, beta-lactamase ratio, 17 h; series mostly up to 76.8 µM; activation: at the top concentration
Source text: U.S. Tox21 Program National Center for Advancing Translational Sciences [NCATS] NIH Chemical Genomics Center [NCGC] U.S. Environmental Protection Agency [EPA] National Institutes of Environmental Health Sciences [NIEHS] National Toxicology Program [NTP] U.S. Food and Drug Administration [FDA] Tox21 Assay Overview: Hypoxia-inducible factor-1 (HIF-1) is the major hypoxia-regulated transcription factor that controls cellular responses to low oxygen concentration. HIF-1 is composed of two subunits: hypoxia responsive HIF-1-alpha and constitutively expressed HIF-1-beta, which is also known as aryl hydrocarbon receptor nuclear translocator. During hypoxic conditions, HIF-1-alpha heterodimerizes with HIF-1-beta and translocates into the nucleus where the HIF-1 complex binds to the hypoxia-response element (HRE) and activates expression of target genes such as VEGF (vascular endothelial growth factor). The HIF-1 pathway is essential to normal growth and development, and is involved in the pathophysiology of cancer, inflammation, and ischemia. Using a beta-lactamase reporter-gene under control of the hypoxia response element, a cell-based assay [CellSensor(TM) HRE-bla ME-180 from Life Technologies, Carlsbad, CA] was used to measure hypoxia-induced signaling. Tox21 10K library compounds were measured for their ability to induce the reporter gene activity.
Tox21 Assay Protocol Summary: HRE-bla ME-180 cells were dispensed at 2,000 cells per well in 6 uL of assay medium containing 0.5% dialyzed FBS into black wall/clear-bottom 1536-well plates using a Multidrop Combi (Thermo Scientific, Waltham, MA) dispenser. After the assay plates were incubated at 37C and 5% CO2 for 5 hrs, 23 nL of compounds dissolved in DMSO, positive controls or DMSO only was transferred to each well of the assay plate using a Pintool station (Kalypsys, San Diego, CA). The assay plates were incubated at 37C and 5% CO2 for 17 hrs. One uL of LiveBLAzerTM B/G FRET substrate (CCF4-AM) (Life Technologies) was added to each well using a Flying Reagent Dispenser (Aurora Discovery, San Diego, CA).
% is set by controls: 0 for no effect and ±100 for the full control effect.

| SMILES | activation | outcome |
| --- | --- | --- |
| COc1ccc([N+](=O)[O-])cc1O | 0.913% [at 35.5 µM] (inactive) |  |
| CCc1cc(C)cc(CC)c1-c1c(OC(=O)C(C)(C)C)n2n(c1=O)CCOCC2 | 0.141% (inactive) |  |
| COc1ccc(N)cc1N | 2.46% (inactive) |  |
| C=CCOC(N)=O | -0.982% (inactive) |  |
| Cc1ccc(OP(=O)(Oc2ccccc2)Oc2ccccc2)cc1 | 1.64% (inactive) |  |
| COC(=O)N(C(=O)N1CO[C@@]2(C(=O)OC)Cc3cc(Cl)ccc3C2=N1)c1ccc(OC(F)(F)F)cc1 | 6.96% (inactive) |  |
| O=[N+]([O-])c1cc([N+](=O)[O-])c2ccccc2c1 | 3.45% (inactive) |  |
| Oc1c(Cl)c(Cl)cc(Cl)c1Cl | 4.2% (inactive) |  |
| CS(=O)(=O)c1ccc(C(=O)C2C(=O)CCCC2=O)c([N+](=O)[O-])c1 | 1.8% (inactive) |  |
| Clc1ccc(-c2ccccc2)cc1 | 0.996% (inactive) |  |
| CCOP(=S)(OCC)SCS(=O)(=O)C(C)(C)C | -0.567% (inactive) |  |
| COc1ccc(/C(=C/C(=O)N2CCOCC2)c2ccc(Cl)cc2)cc1OC | -1.05% (inactive) |  |
| ClCc1ccc(Cl)cc1Cl | 2.58% (inactive) |  |
| CCCCCCCCCBr | 0.63% (inactive) |  |
| N#CCCSCCC#N | -0.242% (inactive) |  |
| CCOP(=S)(OCC)SCCS(=O)(=O)CC | 0.114% (inactive) |  |
| COc1ccc(OC)c(C=O)c1 | -0.433% (inactive) |  |
| CC(=O)c1cc(C(C)(C)C)cc2c1CCC2(C)C | -0.563% (inactive) |  |
| Brc1c(Br)c(Br)c(Oc2c(Br)c(Br)c(Br)c(Br)c2Br)c(Br)c1Br | 0.0203% [at 15.8 µM] (inactive) |  |
| ClC1=C(Cl)[C@]2(Cl)[C@@H]3[C@@H](Cl)[C@H](Cl)C[C@@H]3[C@@]1(Cl)C2(Cl)Cl | -0.734% (inactive) |  |

| SMILES | activation | outcome |
| --- | --- | --- |
| CCOP(=S)(OCC)OC(Cl)C(Cl)(Cl)Cl (stereo not given) | -0.166% (inactive) |  |
| Cc1cc(C)cc(OP(=O)(Oc2cc(C)cc(C)c2)Oc2cc(C)cc(C)c2)c1 | 3.45% (inactive) |  |
| O=C(NC(=O)c1c(F)cccc1F)Nc1cc(Cl)c(OC(F)(F)C(F)F)c(Cl)c1 | 4.74% (inactive) |  |
| c1ccc(OCC2CO2)cc1 (stereo not given) | -0.282% (inactive) |  |
| NNC(=O)c1ccccc1 | -1.25% (inactive) |  |
| Clc1ccc(Oc2ccccc2)cc1 | 0.0328% (inactive) |  |
| N#Cc1ccc(O)cc1 | 0.61% (inactive) |  |
| CC(C)OS(C)(=O)=O | -1.23% (inactive) |  |
| CC(=[OH+])/C=C(/C)[O-].CC(=[OH+])/C=C(\C)[O-].CC(=[OH+])/C=C(\C)[O-].[Al] | -0.0053% (inactive) |  |
| ClCCN1CCOCC1 | -1.47% (inactive) |  |
| C1CCC2CCCCC2C1 (stereo not given) | 0.202% (inactive) |  |
| Nc1ccc([N+](=O)[O-])cc1Cl | -0.186% (inactive) |  |
| CC(O)C#N (stereo not given) | -0.716% (inactive) |  |
| CCOC(=O)OC1=C(c2cc(C)ccc2C)C(=O)NC12CCC(OC)CC2 (stereo not given) | -0.73% (inactive) |  |
| ClC1=C(Cl)C2(Cl)C3C(Cl)C(Cl)CC3C1(Cl)C2(Cl)Cl (stereo not given) | 5.32% (inactive) |  |
| CCCCCCCCCCBr | -0.058% (inactive) |  |
| CN(CCCC(=O)c1cccnc1)N=O | 0.26% (inactive) |  |
| CCCCCCCCCCCCCN1CC(C)OC(C)C1 (stereo not given) | 0.956% (inactive) |  |
| C[C@H]1O[C@@H](O[C@H]2[C@@H](O)C[C@H](O[C@H]3[C@@H](O)C[C@H](O[C@H]4CC[C@@]5(C)[C@H](CC[C@@H]6[C@@H]5CC[C@]5(C)[C@@H](C7=CC(=O)OC7)CC[C@]65O)C4)O[C@@H]3C)O[C@@H]2C)C[C@H](O)[C@@H]1O |  | inactive |
| CC(=O)/C=C/c1ccc2c(c1)OCO2 | 2.56% (inactive) |  |
